Experimental data reported in PubChem BioAssay AID651815 (National Center for Advancing Translational Sciences (NCATS), 2012).
The campaign covered roughly 2,100 compounds. About 1,100 (52%) were called active. Inconclusive results (about 29%) are left out. Calls follow the shape of the dose curve; as a rule, active = well fitted inhibition curve with a large enough effect; inconclusive = small, poorly fitted or top-dose-only effect; inactive = no such curve, though single readings can be large or run the other way. So high a share suggests a set chosen from earlier hits. The list shows a part of the results.

Each compound was assayed against DNA dC->dU-editing enzyme APOBEC-3F (Homo sapiens) (UniProt Q8IUX4) (assay: qHTS for inhibitors of Vif-A3F interactions: Cherry picks counterscreen). Details: HeLa A3F-eYFP/Vif cells, eYFP fluorescence, 24 h; series mostly up to 46.1 µM.
How it was run: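 Rescue of Vif-driven A3F-eYFP degradation read as cellular eYFP fluorescence after 24 h compound exposure (several concentrations) in stable HeLa cells; MG132 (2 mM stock) as positive control.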
Also: nearly all actives have a fitted effect of over 65% in size.
Potency is read from the fitted curve at half-maximal effect.

Chain of DNA dC->dU-editing enzyme APOBEC-3F (Homo sapiens) (Q8IUX4 whole entry, looked up): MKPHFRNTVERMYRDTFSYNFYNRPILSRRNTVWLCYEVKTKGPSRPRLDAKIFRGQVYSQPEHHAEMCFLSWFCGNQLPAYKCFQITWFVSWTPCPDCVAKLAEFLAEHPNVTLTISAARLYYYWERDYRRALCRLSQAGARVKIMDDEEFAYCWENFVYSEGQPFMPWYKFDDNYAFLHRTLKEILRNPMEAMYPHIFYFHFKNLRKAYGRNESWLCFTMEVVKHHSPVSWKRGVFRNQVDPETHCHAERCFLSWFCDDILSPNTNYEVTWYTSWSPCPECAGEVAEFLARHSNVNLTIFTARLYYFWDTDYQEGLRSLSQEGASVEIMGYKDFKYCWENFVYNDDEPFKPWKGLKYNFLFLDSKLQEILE

Row | SMILES | Potency
1 | CCCCCCc1cc2cc(-c3nnc(-c4ccccc4O)o3)c(=O)oc2cc1O | inactive
2 | O=C1c2ccccc2C(=O)c2cc(N3CCCCC3)ccc21 | 7.04 µM (active)
3 | Cc1oc(C)c2c(=O)ccc3c(c12)OC(N)=C(C#N)C3c1ccc(F)cc1 (stereo not given) | inactive
4 | CC(CC(=O)Nc1ccc2c(c1)c(=O)n(C)n2-c1ccccc1)c1ccccc1 (stereo not given) | 2.23 µM (active)
5 | COc1cc(-c2noc(C)c2C#Cc2ccc(N)cc2)cc(OC)c1OC | 0.994 µM (active)
6 | CN1/C(=C\C=C(/C#N)C(=O)Nc2ccccc2F)C(C)(C)c2ccccc21 | 16.4 µM (active)
7 | CC(=O)N1CCc2nc3sc(C(=O)c4ccc(F)cc4)c(N)c3c(C(F)(F)F)c2C1 | 18.4 µM (active)
8 | CN1C(=O)/C(=C\c2ccc(N(C)C)cc2)OC1=S | 1.98 µM (active)
9 | CO/N=C\CC(=O)Nc1ccc(Oc2ccccc2)cc1 | 1.98 µM (active)
10 | CCCN1C(=O)C(Cc2nc3ccccc3c(=O)n2CC)c2cc(Br)ccc21 (stereo not given) | inactive
11 | CCn1c(SCC(=O)N/N=C/c2ccc(C)s2)nc2ccccc21 | 4.98 µM (active)
12 | O=C(O)Cc1sc(NC2CCCCC2)nc1-c1ccc(Cl)cc1 | inactive
13 | CCOC(=O)c1cc2n(c1/N=C/N(C)C)-c1ccccc1C2=O | 18.4 µM (active)
14 | CN(C)c1ccc(/C=C/c2ccnc3ccccc23)c(N)c1 | 8.2 µM (active)
15 | COc1ccc2c(c1)c1nc3ccccc3nc1n2CC(=O)OC(C)C | 3.66 µM (active)
16 | COc1ccc(NC(=O)c2sc3nc(-c4ccc(OC)cc4)cc(C(F)(F)F)c3c2N)cc1 | 7.31 µM (active)
17 | CC(=O)Oc1ccc(N2C(=O)c3cccc4c([N+](=O)[O-])ccc(c34)C2=O)cc1 | inactive
18 | CCCSc1nnc(N2C(=O)C(O)=C(C(=O)c3ccco3)C2c2ccccc2F)s1 (stereo not given) | inactive
19 | CCOC(=O)N1CCC(Nc2nc3ccccc3n3nnnc23)CC1 | 18.4 µM (active)
20 | COc1cc2nc(/C=C/c3ccc(N(C)C)cc3)sc2cc1SC | 11.6 µM (active)

Row | SMILES | Potency
21 | COc1ccccc1NS(=O)(=O)c1cc([N+](=O)[O-])ccc1N/N=C/c1c(C)[nH]c2ccccc12 | 3.96 µM (active)
22 | CCOc1ccccc1Nc1nnc(-c2cc3cc(Cl)ccc3oc2=O)s1 | 5.17 µM (active)
23 | COC(=O)c1sc(N)c(C(=O)OC)c1COC(=O)c1c(C)noc1C | 4.44 µM (active)
24 | CC(C)N1CCc2c(sc(NC(=O)c3cc4cc([N+](=O)[O-])ccc4s3)c2C(N)=O)C1 | 23.1 µM (active)
25 | COc1ccc(-n2c(O)c(/C=N/NS(=O)(=O)c3cc(C)ccc3C)c3ccccc3c2=O)cc1OC | 13 µM (active)
26 | N#CC1=C(N)Oc2cc(N)ccc2C1c1ccccc1F (stereo not given) | 4.98 µM (active)
27 | CC(/C=C/c1ccc(N(C)C)cc1)=N\N=C(/N)SC1CC(=O)N(c2ccc(C(=O)O)cc2)C1=O (stereo not given) | inactive
28 | CC(=O)Nc1ccc(NC(=O)C/C(C)=N/NC(N)=S)cc1 | inactive
29 | COc1ccccc1C1=NOC(COc2ccc3c(C)cc(=O)oc3c2)C1 (stereo not given) | 1.12 µM (active)
30 | CC(C)(C)c1ccc(Oc2ccc(NC(=O)c3ccccc3C(=O)O)cn2)cc1 | inactive
31 | COc1ccccc1Nc1nnc(SCC2CCCCO2)s1 (stereo not given) | 14 µM (active)
32 | Cc1nnc(N2C(=O)c3cccc4c([N+](=O)[O-])ccc(c34)C2=O)s1 | 20.6 µM (active)
33 | COc1ccc2oc(=N)c(C(=O)Nc3ccc(F)cc3)cc2c1 | 7.31 µM (active)
34 | C/C(=N\NC(=O)c1cc(-c2ccncc2)nc2ccccc12)c1ccc(N2CCOCC2)cc1 | inactive
35 | CCOc1cc(C(=O)NN=C2CCCC2)cc(OCC)c1OCC | inactive
36 | Cc1cc(N(C)C)c(C)cc1/C=C/c1ccnc2ccccc12 | 8.2 µM (active)
37 | COc1ccc(/C=N\NC(=O)c2ccccc2F)cc1COc1ccc(F)cc1F | 2.23 µM (active)
38 | O=C1NC(c2ccccc2Br)=N/C1=C\c1ccco1 | inactive
39 | CCC(=O)Nc1nc2ccc(NC(=O)c3cc(OC)c(OC)c(OC)c3)cc2s1 | inactive
40 | C=CCSc1nnc(C)c(/C=C/Nc2ccc(Cl)cc2)n1 | 18.4 µM (active)

Row | SMILES | Potency
41 | CCc1ccc(C(=O)NC(=S)Nc2ccc(N3CCOCC3)cc2)cc1 | inactive
42 | CC(=O)Nc1ccc(C2=CC(=O)C[C@H](c3ccc(Cl)cc3)C2)cc1 | 20.6 µM (active)
43 | CCSc1nc2ccccc2n1C(=O)/C=C/c1ccc(OC)c(OC)c1 | 4.98 µM (active)
44 | O=C1c2ccccc2C(=O)c2c(/C=C/N3CCCCC3)ccnc21 | 18.4 µM (active)
45 | COc1ccc(NC(=O)C2(C)Cc3c(-c4cccc(C(N)=O)c4)ccnc3O2)cc1 (stereo not given) | 6.27 µM (active)
46 | CCCCn1c(N)c(N(CC(C)C)C(=O)Cc2ccc(S(=O)(=O)N3CCOCC3)s2)c(=O)[nH]c1=O | 16.4 µM (active)
47 | CCC(=C/c1sc2ccc3ccccc3c2[n+]1C)/C=C1\Sc2ccc3ccccc3c2N1C | inactive
48 | CCCCOc1ccc(-c2nnn(CC(=O)NCc3ccco3)n2)cc1 | 6.27 µM (active)
49 | O=Cc1sc(Nc2ccccc2)nc1Cl | 16.4 µM (active)
50 | CC1=C(n2nnc3ccccc32)C(c2ccccc2)C(C#N)=C(N)O1 (stereo not given) | inactive
51 | CC(=O)Nc1cccc(-c2ccnc3c2CC(C(=O)NCc2cccs2)O3)c1 (stereo not given) | 5.59 µM (active)
52 | COc1ccc2nc(N3C(=O)/C(=C/c4ccccc4)NC3=S)sc2c1 | 13 µM (active)
53 | COc1ccc(-n2c(O)c(/C=N/NS(=O)(=O)c3ccc(C)c([N+](=O)[O-])c3)c3ccccc3c2=O)cc1OC | 6.51 µM (active)
54 | CCc1c(C)nc(SCC(=O)c2cccs2)c(C#N)c1C | inactive
55 | COc1cc(CCC(=O)Nc2nnc(C)s2)cc(OC)c1OC | 4.44 µM (active)
56 | Cc1ccc(NC(=O)CSc2nc3ccc(Nc4nc(N5CCOCC5)nc(N5CCOCC5)n4)cc3s2)cc1 | 20.6 µM (active)
57 | CCOc1ccc(-n2nnnc2SCC(=O)c2ccccc2)cc1 | 15.8 µM (active)
58 | Cc1c(Cl)cccc1-c1ccc(/C=C(\C#N)c2nc3ccccc3[nH]2)o1 | 16.4 µM (active)
59 | O=C(Cn1nc2c(cc1=O)CCCC2)NCc1ccc(Cl)cc1 | 16.4 µM (active)
60 | COc1ccc(-c2n[nH]c3c2CN(C(=O)c2ccc(OC)c(OC)c2)CC3)cc1 | 4.44 µM (active)
